Screens: PubChem BioAssay, National Center for Advancing Translational Sciences (NCATS)
Sfp inh – blocks B. subtilis Sfp PPTase activity. Q9F4F7. Biochemical Sfp PPTase activity, qHTS. Potency, µM, most hits filed as inhibitors. actives 3.5% (n = 310,000);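 further: the enzyme is Sfp with the accession as filed and its product quenches rhodamine fluorescence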
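Step 1, compound plus 15 nM Sfp-PPTase, 15 min, room temperature. Step 2, add rhodamine-CoA (5 uM) and BHQ-2-YbbR (12.5 uM). Step 3, read 525/598 nm fluorescence at 0 and 30 min.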
GLS inhibitor – glutaminase GLS (human) inhibition; O94925; GLS enzymatic activity, qHTS titration; Potency, µM (highest dose often 45.5 µM), hits mostly inhibitors; actives 0.21% (n = 410,000)
Target sequence (O94925 whole entry, looked up): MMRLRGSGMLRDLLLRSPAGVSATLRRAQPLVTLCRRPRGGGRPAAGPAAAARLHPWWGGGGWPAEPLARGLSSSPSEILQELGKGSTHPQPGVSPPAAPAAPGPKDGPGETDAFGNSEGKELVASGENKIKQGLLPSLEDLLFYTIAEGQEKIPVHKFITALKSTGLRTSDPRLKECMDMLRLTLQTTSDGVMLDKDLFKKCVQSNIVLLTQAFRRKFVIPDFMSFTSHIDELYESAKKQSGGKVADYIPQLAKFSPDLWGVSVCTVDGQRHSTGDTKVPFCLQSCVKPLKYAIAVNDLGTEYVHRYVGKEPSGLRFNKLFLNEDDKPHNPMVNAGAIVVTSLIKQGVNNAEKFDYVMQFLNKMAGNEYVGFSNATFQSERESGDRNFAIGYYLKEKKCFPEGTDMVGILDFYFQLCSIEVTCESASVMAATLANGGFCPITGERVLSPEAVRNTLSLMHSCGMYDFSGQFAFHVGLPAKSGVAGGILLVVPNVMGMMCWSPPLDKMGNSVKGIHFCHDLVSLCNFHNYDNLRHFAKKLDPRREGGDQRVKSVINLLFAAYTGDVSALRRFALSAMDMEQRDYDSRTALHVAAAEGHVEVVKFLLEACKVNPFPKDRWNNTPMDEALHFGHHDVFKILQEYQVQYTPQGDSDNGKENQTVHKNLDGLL
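hKGA in 45 mM KH2PO4 (pH 8.2), 0.02% Tween-20 with compound, then 1mM L-Glutamine (stock as added) plus glutamate oxidase/HRP/Amplex red coupling mix. Fluorescence read initially and after 30 min at RT; signal change reflects glutamate formation.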
TrxR1 substrate – substrates of rat thioredoxin reductase 1. O89049. purified TrxR1 substrate turnover, NADPH consumption readout. Potency, µM (top dose mostly 114 µM). actives 0.01% (n = 390,000). AID 588456; further: nearly all actives have a fitted effect of over 50% in size
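Rat TrxR1, dispensed at 90 nM, was prereduced with 400 uM NADPH (final) for 5 min at ~22 deg C, then incubated with compound 15 min before 400 uM selenite. A first-read NADPH fluorescence drop versus no-compound background flagged substrates.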
KAT2A inh – inhibitors of human GCN5L2 histone acetyltransferase. GCN5L2 HAT assay, ThioGlo1 CoA-SH fluorescence. Potency, µM (highest dose often 58.9 µM), usual class: inhibitors. actives 0.21% (n = 390,000). AID 504327
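GCN5L2 (20 nM) in 50mM HEPES pH 7.5, 0.1mM EDTA, 0.01% Tween-20 preincubated 15 min with compounds at room temperature. Reaction started with H3(1-25) 75uM, acetyl-CoA 70uM, ThioGlo1 50uM; CoA-thiol fluorescence (Ex340/Em540) read at 0 and 20 min.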
rTrxR1 inhibitor – rat TrxR1 inhibition. O89049. recombinant rTrxR1, NADPH fluorescence consumption, selenite substrate. Potency, µM (series often up to 114 µM), actives largely listed as inhibitors. actives 1% (n = 390,000). AID 588453; further: nearly all actives have a fitted effect of over 65% in size
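Rat TrxR1 (90 nM in the dispensed reagent) was pre-reduced with 400 uM NADPH for 5 min at room temperature, then incubated with compound for 15 min. After 400 uM selenite was added, NADPH fluorescence (Ex 340/Em 450 nm) was followed for 8 min.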
VDR inhibitor – vitamin D3 receptor (human) inhibition | VDR-SRC2-3 peptide fluorescence polarization, 2 h | actives 0.93% (n = 400,000) | Potency, µM, actives largely listed as inhibitors | P11473
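Measured by FP: displacement of SRC2-3 coactivator peptide from VDR by library compounds, following a two-hour ambient incubation.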
Large screens that a line does not name were inactive. Shown are actives, neighbours in structure and some others; about 3.8% of the full set was active somewhere. The call rests on the fitted dose curve; in most records, active means well fitted curve in the direction sought with a large enough effect; inconclusive means small, poorly fitted or top-dose-only effect, or another doubt; inactive means no such curve, though single readings can be large; an effect the other way counts as inactive or inconclusive.

CC(C)c1ccccc1NC(=O)CCCC(=O)O	none
COc1cc(OC)cc(C(=O)NC(C(=O)NCc2ccccn2)C(C)C)c1 (stereo not drawn)	none (no result: Sfp inh)
COc1ccc(CCNc2nc(C)cc(=O)[nH]2)cc1OC	none (no result: Sfp inh, KAT2A inh)
COc1cc(C2CC(=O)c3c([nH]c(C(=O)OCC4CCCCC4)c3C)C2)cc(OC)c1OC (stereo not drawn)	none (no result: Sfp inh)
Fc1cccc(NC(=S)Nc2cccnc2)c1	Sfp inh 35.5µM
COc1cc(C(=O)NC(=S)Nc2ccccc2N2CCOCC2)cc(OC)c1OC	Sfp inh 35µM
Cc1ccc(NS(=O)(=O)c2ccc3c(c2)CC(=O)N3)c(C)c1	KAT2A inh 25µM
COC(=O)c1ccc(-n2c(C)cc(C(=O)COC(=O)C3=COCCO3)c2C)cc1	none (no result: Sfp inh)
C[C@@]1(C(=O)O)NCCc2cc(O)c(O)cc21	Sfp inh 56µM, KAT2A inh inconclusive (no result: GLS inhibitor, TrxR1 substrate, rTrxR1 inhibitor)
Cc1ccc(N2CCN(/N=C/C3=C(N4CCOCC4)C(=C\c4ccccc4)/CC3)CC2)cc1	none
CCN(CC)C(=O)C1CCCN(C/C(C)=C/c2ccccc2)C1 (stereo not drawn)	Sfp inh 79.4µM
CCC1CN(C(=O)N2CCC(C(=O)O)CC2)c2cc(C)ccc2O1 (stereo not drawn)	none (no result: Sfp inh)
Cc1csc(N/N=C\c2cccnc2)n1	Sfp inh 56µM, rTrxR1 inhibitor inconclusive
COc1cc(NC(=O)CN2C(=O)COc3ccc(S(=O)(=O)N4CCOCC4)cc32)cc(OC)c1	none
CCOc1ccccc1/C=N/Nc1nc2c(N)ncnc2n1[C@H]1O[C@@H](CO)[C@H](O)[C@@H]1O	Sfp inh 56.2µM
S=C1NCN(CCc2ccccc2)CN1	none
O=C(OCc1ccccc1C(F)(F)F)c1cc([N+](=O)[O-])ccc1N1CCOCC1	none
CNC(=O)c1cc(-c2ccc(Cl)cc2)n(-c2ccccc2)n1	rTrxR1 inhibitor inconclusive
CCCCC1=CC2=C(c3ccco3)C(=O)C(C)(OC(=O)c3ccc(OC)cc3)C(=O)C2=CN1CCOC (stereo not drawn)	rTrxR1 inhibitor inconclusive
CCn1c(COc2cccc(OC)c2)nnc1SCC(=O)Nc1cc(OC)ccc1OC	none
Cc1[nH]c2ccccc2c1C(C[N+](=O)[O-])c1ccco1 (stereo not drawn)	rTrxR1 inhibitor 13µM
O=C(NCCCO)Nc1ccc2nc(-c3ccco3)c(-c3ccco3)nc2c1	Sfp inh 14µM, KAT2A inh 16µM (no result: GLS inhibitor, TrxR1 substrate, rTrxR1 inhibitor, VDR inhibitor)
CCS(=O)(=O)c1ncc(Cl)c(C(=O)N2CCN(c3ccc(OC)cc3)CC2)n1	rTrxR1 inhibitor 3.2µM, VDR inhibitor inconclusive (no result: Sfp inh)
COC(=O)CC1Oc2cc3oc4c(c3cc2O1)C(=O)CC(C)(C)C4 (stereo not drawn)	none (no result: GLS inhibitor, TrxR1 substrate, KAT2A inh, rTrxR1 inhibitor, VDR inhibitor)
COC(=O)C1=C(Nc2ccccc2NC(=O)CCCC(=O)O)CSC1	Sfp inh 79µM
Clc1ccc(C(c2nnnn2C2CCCC2)N2CCN(Cc3ccncc3)CC2)cc1 (stereo not drawn)	none
O=C1c2ccccc2-c2onc3ccc(NCc4ccco4)c1c23	rTrxR1 inhibitor 25µM, VDR inhibitor inconclusive
Cc1ccccc1OCC(=O)OCC(=O)NCc1ccccc1Cl	none (no result: Sfp inh)
CCOc1ccc(C(C)=O)cc1COC(=O)c1ccccc1C(=O)N(C)Cc1ccccc1	rTrxR1 inhibitor 50.1µM (no result: Sfp inh)
Cc1ccc(CN2CCN(/N=C/c3cc(Br)cc(Br)c3O)CC2)c(C)c1	none
COc1ccccc1C(=O)/C=C/c1ccc(N2CCCCC2)c([N+](=O)[O-])c1	VDR inhibitor 79µM
C=CCn1c(SCC(=O)N(CC)C2CCS(=O)(=O)C2)nc2scc(-c3ccccc3)c2c1=O (stereo not drawn)	rTrxR1 inhibitor 44.7µM (no result: Sfp inh, KAT2A inh)
O=C(c1cccc([N+](=O)[O-])c1)N1CCN(c2n[nH]c(=O)[nH]c2=O)CC1	none
COc1ccc(NC(=O)c2ccc3c(=O)n4nc(Nc5cccc(Cl)c5C)sc4nc3c2)cc1	none (no result: Sfp inh)
O=c1oc2ccccc2c2oc3cc(O)c(O)cc3c12	Sfp inh inconclusive, GLS inhibitor 2.82µM
O=C(O)c1ccccc1C(=O)Nc1ccccc1	none
